MARV entry inh: qHTS for inhibitors of binding or entry into cells for Marburg Virus. Marburg virus pseudotyped entry inhibition, cell reporter. Potency, µM (highest dose often 37.8 µM), for inactives: top-dose activity change, negative = inhibition, actives largely listed as inhibitors. 300,000 compounds, 1.8% hits; calls by dose curve; tested in HEK293 cells; also: potency is read from the fitted curve at half-maximal effect
HCMV antiviral: qHTS Assay for inhibitors of the human cytomegalovirus (HCMV) | HFF cells, HCMV-luciferase reporter, 72 h; stronger effect = lower value | activity change, negative = inhibition, % at 57.5 µM | 410,000 compounds, 4.5% hits; in the data active = activity change below about -60%; inconclusive = no clear call, values can overlap the other calls; inactive = above about -39%
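Cell-based, HFFs, 1000 cells/well, 16 h 37C; cpds in DMSO + HCMV-luc, MOI 1 PFU/cell; 72 h 37C; OneGlo luminescence after 5 min RT; norm. to buffer vs Salinomycin 10uM.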
Lassa entry inh: qHTS for Inhibitors of binding or entry into cells for Lassa Virus; AID 540256, 2011; 300,000 compounds, 1.2% hits; Potency, µM (top dose mostly 37.9 µM), inactives show top-dose activity change, negative = inhibition, actives largely listed as inhibitors; Lassa virus pseudotype entry inhibition, cell reporter; calls by dose curve; tested in HEK293 cells; also: potency is read from the fitted curve at half-maximal effect; nearly all actives have a fitted effect of over 50% in size
FMDV inh: High Throughput Screening for Foot and Mouth Disease Virus Antivirals. FMDV antiviral cell-based qHTS. Potency, µM (top dose mostly 57.9 µM), for inactives: top-dose activity change, negative = inhibition, most hits filed as inhibitors. 410,000 compounds, 1.2% hits; calls by dose curve; tested in HEK293T cells; also: read-out not given here; potency is read from the fitted curve at half-maximal effect; nearly all actives have a fitted effect of over 45% in size
HCV inh: qHTS Assay for Inhibitors of Hepatitis C Virus (HCV) | 340,000 compounds, 3.4% hits | Huh7.5.1 HCVcc-Cre infection, luciferase reporter, 44 h | AID 651820, 2012 | Potency, µM (doses to about 41.8 µM), for inactives: at the top dose activity change, negative = inhibition, usual class: inhibitors; active = well fitted inhibition curve with a large enough effect; inconclusive = small, poorly fitted or top-dose-only effect, or another doubt; inactive = no such curve, though single readings can be large or run the other way; also: potency is read from the fitted curve at half-maximal effect
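Antiviral activity was scored by luciferase reporter output from cells infected with HCVcc-Cre (~0.5 moi) in presence of compound, 44 h infection period, cells seeded 1,000/well 4 h prior.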
An asterisk follows results filed as active; ? = inconclusive; . = no result shown; ! = a repeat was not active; [ ] = dose if it differs, or a comment. Only some compounds are listed: those with a hit (about 7.9% of all), similar ones and a draw of the others. % is scaled to controls: 0 for no effect and ±100 for the full control effect.

SMILES | MARV entry inh | HCMV antiviral | Lassa entry inh | FMDV inh | HCV inh
O=C(O)c1ccc2cccnc2c1O | 11%[46.1 µM] | -32 | 19% | -2% | 14%
Cc1c(/C=N/NC(=O)c2cccnc2)c2ccccc2n1Cc1ccccc1 | -26%[46.1 µM] | -62* | ? | 14µM* | 11µM*
CN(C)c1ccc(C(C(=O)NCC2CCCO2)N(Cc2ccccc2)C(=O)c2snc(C(N)=O)c2N)cc1 (stereo unspecified) | ? | -17 | ? | 3% | -6%
COC(=O)C1=C(c2ccc(F)cc2OCc2ccccc2)C[C@@H]2CC[C@H]1N2C(=O)NCCOc1ccccc1Cl | . | -16 | . | -23% | ?
Cc1ccc(S(=O)(=O)CC(=O)N(CCCN2CCOCC2)c2nc3c(F)cccc3s2)cc1 | 4%[46.1 µM] | 17 | 16% | 6% | 2%
OC(c1ccccc1)(c1ccc(Cl)cc1)C1CN2CCC1CC2 (stereo unspecified) | ? | 39 | 13µM* | 0% | 2.8µM*
OC[C@@H](O)CN1CCN(c2ccccc2)CC1 | 15% | . | . | . | .
CCN(CC(=O)NCc1ccc(F)cc1)C(=O)COc1ccc2ccccc2c1 | ? | 28 | 2% | -10% | -14%
COc1cc(C)ccc1OCCCCN1CC(C)OC(C)C1 (stereo unspecified) | ? | 2 | 2% | 5% | 7%
CCNC(=O)N[C@H]1CC[C@@]23CCCN2C(=O)CCC[C@H]3[C@H]1C | . | -6 | . | . | .
O=C(N/N=C1\CCc2ccccc21)c1ccccc1O | 5µM* | -27 | ? | -33% | 6%
CCOc1ccc(CCNC(=O)c2cc3sc(Cl)cc3n2C)cc1OCC | ? | -10 | 3% | -16% | 7.1µM*
COc1ccccc1C(=O)NC(CCSC)C(=O)NCc1ccccn1 (stereo unspecified) | ? | -17 | -2% | 10% | 6%
COc1ccccc1C(=O)Nc1ccccc1OCc1cc(=O)n2c(C)csc2n1 | 9%[46.1 µM] | 16 | 22%[46.1 µM] | -16% | .
Oc1ccccc1-c1nc(NCc2ccco2)c2ccccc2n1 | -59% | 2 | 2% | 13% | 3.2µM*
COc1ccc(-c2cc(C(=O)Nc3c(C)nn(Cc4ccccc4C)c3C)no2)cc1 | -1%[46.1 µM] | -21 | -14%[46.1 µM] | -12% | .
Cn1c2ccccc2c(=O)c2ccc(C#CC3(N)CCCCC3)cc21 | . | 37 | . | 6% | 11µM*
c1cc2cc(CNc3nc(NCC4CC4)nc4ccsc34)ccc2o1 | . | -74* | . | ? | .
CC(C)(C)NCC(=Cc1ccccc1)C(=O)c1ccccc1 | 7.9µM* | -98* | 7.1µM* | 8.9µM* | ?
COc1ccc(C(=O)/C=C/Nc2ccc(S(=O)(=O)Nc3cccc(C(C)=O)c3)cc2)cc1 | ? | -72* | ? | 0% | 11µM*
CN(C(=O)COC(=O)Cc1c(F)cccc1Cl)c1c(N)n(Cc2ccccc2)c(=O)[nH]c1=O | 15% | 5 | 0% | 0% | -19%
COC(=O)[C@@H]1CCCN1Cc1ccc2c(c1)CN(Cc1ccc3c(c1)OCCO3)CCO2 | . | . | . | -12% | .
COc1ccc(/C=C2/Sc3ccc(C(=O)N4CCOCC4)cc3NC2=O)cc1OC | . | -69* | . | 2% | -5%
O=C1CC(c2ccc3c(c2)OCCO3)Oc2ccc([N+](=O)[O-])cc21 (stereo unspecified) | . | -77* | . | ? | -4%
Cc1ccc(C2C=C(c3ccccc3)Nc3nc(N4C(=O)CCC4=O)nn32)cc1 (stereo unspecified) | 14%[46.1 µM] | -62* | -5% | 1% | -3%
SMILES | MARV entry inh | HCMV antiviral | Lassa entry inh | FMDV inh | HCV inh
Cc1ccc(NC(=O)Nc2nnc(SCC(=O)N3CCCCC3)s2)cc1 | . | -87* | -3%[46.1 µM] | 20% | .
COc1ccc(Cc2nc3ccc(C(=O)NCCc4ncccc4C)cc3o2)cc1OC | . | 49 | . | ? | .
CCn1c(COc2cccc3cccnc23)nnc1SC(F)F | 1%[46.1 µM] | -24 | -24%[46.1 µM] | -11% | -2%
CCOC(=O)CCCNC(=O)N1CCc2nc(-c3ccc(OC)cc3C)c3c(c2C1)CO[C@@H](c1ccccc1)C3 | -5%[14.2 µM] | . | . | . | .
Cc1cccc(-c2nc(CN3CCCC(C(=O)NC4CCCCC4)C3)c(C)o2)c1 (stereo unspecified) | ? | -21 | -18% | ? | 32µM*
O=C(Nc1cccc(F)c1)C1CCN(c2nnnn2-c2ccccc2)CC1 | 9% | -11 | ? | 18µM* | -20%
Cc1nn(Cc2ccccc2Cl)c(C)c1NC(=O)c1cc(-c2ccc(F)cc2)on1 | ? | 2 | -9% | -14% | 3.5µM*
O=C(C=Cc1ccccc1)NCCNC(=O)C=Cc1ccccc1 | ? | -69* | 19%[46.1 µM] | -5% | 19%

Assay outcomes deposited in PubChem BioAssay by National Center for Advancing Translational Sciences (NCATS).
